Laboratory results taken from the antibiotic and cytotoxicity screens of Wong et al. (2023).
The campaign covered roughly 39,000 compounds. About 3,300 (8.5%) were called active. The list comes from a sample in which actives are over-represented; it also holds similar structures and randomly drawn compounds.

tested on: HepG2; assay: cytotoxicity call (relative viability < 0.9); settings: 10 µM

Row | SMILES | cytotoxicity call
1 | O=C(C[C@@H]1C[C@H]2c3cc(NC(=O)Nc4ccccc4)ccc3O[C@H]2[C@H](CO)O1)NCCN1CCCCC1 | inactive
2 | Cc1ccc(S[C@]2(C(=O)NCCCN(C)C)CC(=O)N(C3Cc4ccccc4C3)[C@@H]2c2ccc(CO)cc2I)cc1 | inactive
3 | C[C@@H]1CCCCO[C@H](CN(C)C(=O)Nc2ccc(F)cc2)[C@H](C)CN([C@@H](C)CO)C(=O)c2cc(NC(=O)C3CCCCC3)ccc2O1 | inactive
4 | COc1ccc(S(=O)(=O)N(C)C[C@@H]2Oc3ccc(N(C)C)cc3C(=O)N([C@H](C)CO)C[C@@H]2C)cc1 | inactive
5 | C[C@H](CO)N1C[C@H](C)[C@H](CN(C)Cc2ccc(-c3ccccc3)cc2)Oc2ccc(NC(=O)C3CCCCC3)cc2C1=O | active
6 | CC(=O)OC1C(=O)C2(C)C(O)CC3OCC3(OC(C)=O)C2C(OC(=O)c2ccccc2)C2(O)CC(OC(=O)C(O)C(NC(=O)c3ccccc3)c3ccccc3)C(C)=C1C2(C)C (configuration not stated) | active
7 | CCCC#Cc1cnc2c(c1)C(=O)N([C@H](C)CO)C[C@H](C)[C@@H](CN(C)S(=O)(=O)c1cn(C)cn1)O2 | inactive
8 | COc1cccc(O)c1O | active
9 | C[C@@H]1CCCCO[C@@H](CN(C)S(=O)(=O)c2ccc(Cl)cc2)[C@@H](C)CN([C@@H](C)CO)C(=O)c2cc(NC(=O)c3ccncc3)ccc2O1 | inactive
10 | O=C(c1cn(Cc2cncn2Cc2ccc(Br)cc2)cc1-c1cccc2ccccc12)N1CCOCC1 | active
11 | COc1ccc(S(=O)(=O)N(C)C[C@@H]2Oc3c(NC(=O)Nc4cccc5ccccc45)cccc3C(=O)N([C@@H](C)CO)C[C@H]2C)c(OC)c1 | active
12 | CN(C)C(=O)c1ccc(-c2ccc3n(c2=O)C[C@H]2[C@H](CO)[C@@H](C(=O)NCCc4ccccc4)N[C@@H]32)cc1 | inactive
13 | NC(=O)OCC(COC(N)=O)c1ccccc1 | inactive
14 | CCCN(C)C[C@H]1OCCCC[C@@H](C)Oc2ccc(NC(=O)Cc3ccccc3)cc2C(=O)N([C@H](C)CO)C[C@H]1C | inactive
15 | Cc1ccc(S(=O)(=O)N(C)C[C@H]2OCCCC[C@H](C)Oc3ccc(NS(=O)(=O)c4ccc(F)cc4)cc3C(=O)N([C@H](C)CO)C[C@H]2C)cc1 | inactive
16 | COc1ccc(NC(=O)N(C)C[C@@H]2Oc3ccc(NS(=O)(=O)c4cn(C)cn4)cc3C(=O)N([C@H](C)CO)C[C@H]2C)cc1 | inactive
17 | O=C(C[C@H]1C[C@@H]2c3cc(NC(=O)Cc4ccncc4)ccc3O[C@@H]2[C@H](CO)O1)NCCN1CCCCC1 | inactive
18 | C[C@@H]1CN([C@H](C)CO)C(=O)c2cc(NC(=O)CCC(F)(F)F)ccc2O[C@H]1CN(C)Cc1ccc(C(F)(F)F)cc1 | inactive
19 | Cc1ccc(S(=O)(=O)Nc2ccc3c(c2)C(=O)N([C@H](C)CO)C[C@@H](C)[C@H](CN(C)Cc2ccc(-c4ccccc4)cc2)O3)cc1 | inactive
20 | O=C(CN1CCNCC1)c1ccc(F)cc1 | inactive
21 | CC(C)NC(=O)Nc1ccc2c(c1)CC(=O)N([C@@H](C)CO)C[C@H](C)[C@H](CN(C)S(=O)(=O)c1ccc(F)cc1)O2 | inactive
22 | Cc1ccc(S(=O)(=O)N(C)C[C@H]2Oc3ccc(NC(=O)Nc4ccc(C(F)(F)F)cc4)cc3CC(=O)N([C@H](C)CO)C[C@@H]2C)cc1 | inactive
23 | O=c1cc(-c2ccccc2)oc2ccccc12 | inactive
24 | C[C@@H]1CCCCO[C@@H](CN(C)CC2CCCCC2)[C@@H](C)CN([C@H](C)CO)C(=O)c2cc(NC(=O)Nc3ccc4c(c3)OCO4)ccc2O1 | active

Row | SMILES | cytotoxicity call
25 | C[C@@H]1CN([C@H](C)CO)C(=O)c2cc(NS(=O)(=O)c3cccs3)ccc2O[C@@H](C)CCCCO[C@H]1CN(C)Cc1ccc2c(c1)OCO2 | inactive
26 | Cc1ccc(S(=O)(=O)N(C)C[C@H]2Oc3ccc(NC(=O)C4CC4)cc3C(=O)N([C@@H](C)CO)C[C@H]2C)cc1 | inactive
27 | O=C(O)c1ccc(/C2=C3\C=CC(=N3)/C(c3ccc(C(=O)O)cc3)=c3/cc/c4[n]3[Mn+][n]3c2ccc3/C(c2ccc(C(=O)O)cc2)=C2/C=CC(=N2)\C=4c2ccc(C(=O)O)cc2)cc1 | inactive
28 | Cc1noc(C)c1S(=O)(=O)Nc1cccc2c1O[C@H](CN(C)C(=O)Nc1ccc3c(c1)OCO3)[C@H](C)CN([C@H](C)CO)C2=O | inactive
29 | COCC#Cc1cnc2c(c1)C(=O)N([C@@H](C)CO)C[C@H](C)[C@H](CN(C)C(=O)c1cnccn1)O2 | inactive
30 | C[C@H](CO)N1C[C@H](C)[C@@H](CN(C)CC2CCCCC2)Oc2ccc(NC(=O)Nc3ccccc3)cc2C1=O | inactive
31 | C[C@H]1CN([C@@H](C)CO)C(=O)Cc2cc(NC(=O)Cc3cn(C)c4ccccc34)ccc2O[C@H]1CN(C)Cc1ccc(Cl)c(Cl)c1 | inactive
32 | CN1C[C@]2(CCN(C(=O)c3cn(CCN4CCNCC4)nn3)C2)OC1=O | inactive
33 | C[C@H]1CCCCO[C@@H](CN(C)Cc2ccccc2)[C@@H](C)CN([C@@H](C)CO)C(=O)c2cc(NC(=O)c3ccccc3)ccc2O1 | inactive
34 | C[C@H](CO)N1C[C@H](C)[C@H](CN(C)CC2CCCCC2)OCCCC[C@H](C)Oc2ccc(NS(=O)(=O)c3ccc(F)cc3)cc2C1=O | active
35 | C[C@H](CO)N1C[C@H](C)[C@@H](CN(C)Cc2ccc(C(F)(F)F)cc2)Oc2ccc(NC(=O)Nc3ccc(C(F)(F)F)cc3)cc2CC1=O | active
36 | C[C@@H]1CN([C@@H](C)CO)C(=O)c2cccc(NS(=O)(=O)c3ccc(Cl)cc3)c2O[C@@H]1CN(C)Cc1ccc(C(=O)Nc2ccccc2N)cc1 | active
37 | C[C@H](CO)N1C[C@H](C)[C@@H](CN(C)C(=O)c2ccccn2)Oc2cc(C#Cc3ccccc3)ccc2S1(=O)=O | inactive
38 | COc1cccc(S(=O)(=O)N[C@@H]2C=C[C@H](CC(=O)NC3CCC3)O[C@H]2CO)c1 | inactive
39 | COc1ccc(S(=O)(=O)N(C)C[C@@H]2OCCCC[C@H](C)Oc3ccc(NS(=O)(=O)c4ccc(Cl)cc4)cc3C(=O)N([C@H](C)CO)C[C@H]2C)cc1 | active
40 | C[C@@H]1CN([C@@H](C)CO)C(=O)c2c(c3ccccc3n2C)-c2ccccc2CO[C@@H]1CN(C)Cc1ccc(C(F)(F)F)cc1 | inactive
41 | C[C@@H]1CN([C@@H](C)CO)C(=O)Cc2cc(NC(=O)C3CCCCC3)ccc2O[C@H]1CN(C)Cc1ccc(C(F)(F)F)cc1 | inactive
42 | C[C@@H]1CN([C@H](C)CO)C(=O)c2cc(NC(=O)Nc3ccc(F)cc3)ccc2O[C@@H](C)CCCCO[C@@H]1CN(C)Cc1ccc(C(F)(F)F)cc1 | inactive
43 | COc1ccc(NC(=O)Nc2ccc3c(c2)C(=O)N([C@@H](C)CO)C[C@H](C)[C@@H](CN(C)S(=O)(=O)c2ccc(Cl)cc2)OCCCC[C@@H](C)O3)cc1 | inactive
44 | CCN(CCO)CCCC(C)Nc1ccnc2cc(Cl)ccc12.O=S(=O)(O)O (configuration not stated) | active
45 | CN1C(=O)c2cc(NC(=O)Nc3ccccc3F)ccc2OC[C@H]2O[C@@H](CC(=O)NCc3ccc(-c4ccccc4)cc3)CC[C@@H]21 | inactive
46 | CC(=O)N(C)CCc1ccc(C)[n+]([O-])c1 | inactive
47 | C[C@@H]1CCCCO[C@H](CN(C)Cc2ccccc2)[C@@H](C)CN([C@H](C)CO)C(=O)c2cc(NC(=O)Nc3ccc(F)cc3)ccc2O1 | inactive
